Reference: PubChem BioAssay AID463173 (ICCB-Longwood Screening Facility, Harvard Medical School, 2010)
The whole screen tested about 52,000 compounds, of which about 4,300 (8.3%) were called active. This excerpt belongs to a sample that is enriched for actives. Unmarked numbers belong to inactive results. Cut-off read from the data, not from the text of the source: active = survival mostly below about 52% (no sharp cut-off); inactive = mostly above about 56%.

system: DeltatarO mutant; test: S. aureus survival, RN4220 and DeltatarO strains – OD600, teichoic acid synthesis inhibitors, primary screen (AID 463173); details: S. aureus RN4220 wild type/DeltatarO growth, OD600, 18 h, hits give low values, screened at 18.75 µg/mL (by protocol)

| Structure (SMILES) | survival |
| --- | --- |
| COc1cccc(NC(=O)c2nnn(Cc3ccc(OC)c(Br)c3)c2N)c1 | 57% |
| Oc1ccc(-c2nnc(SCc3ccc(Cl)cc3)o2)cc1 | 89% |
| CC(=O)c1cccc(N(C(=O)Cn2nnc3ccccc32)C(C(=O)NCc2ccccc2)c2ccc(F)cc2)c1 (configuration not stated) | 85% |
| CN1/C(=C/C(=O)C2CCC2)Sc2ccccc21 | 56% |
| O=C(Nc1c2c(nn1-c1ccc(Cl)cc1)CS(=O)(=O)C2)c1cccc(F)c1 | 55% |
| O=C(NCCn1cc(SCc2cccc(F)c2)c2ccccc21)c1cccc(C(F)(F)F)c1 | 35% (active) |
| COc1cc(-c2nc(-c3cccc(Cl)c3)c(-c3ccccc3)[nH]2)cc(OC)c1OC | 126% |
| CCOc1ccc(C(=O)Nc2ccc(OCc3cc(=O)n4cccc(C)c4n3)cc2)cc1 | 55% |
| COc1cccc(CNC(=O)c2cc3c(s2)-c2c(C)cccc2OC3)c1 | 68% |
| Cc1cccc(-n2cc(-c3ccccc3)c3c(NC4CCCC4)ncnc32)c1 | 98% |
| O=C(Nc1ccccc1C(=O)OCc1cc(=O)n2c3c(sc2n1)CCCC3)c1cccc(Cl)c1 | 69% |
| CCC(Sc1ncnc2sc3c(c12)CCCC3)C(=O)OC(C)C (configuration not stated) | -7% (active) |
| CCOC(=O)c1ccc(N2C(=O)c3n[nH]c(-c4cccs4)c3C2c2ccc(OC)cc2OC)cc1 (configuration not stated) | 76% |
| O=C1[C@@H]2CSC(c3ccc(Cl)cc3)N2C(=O)N1c1ccccc1 (some centres not stated) | 71% |
| O=C(Nc1cnn(C23CC4CC(CC(C4)C2)C3)c1)c1cc(-c2ccccc2)on1 | 101% |
| CCCCOC(=O)/C(C#N)=C/c1ccc(-c2ccc(Br)cc2)o1 | 68% |
| COc1ccc2c(c1)c(=O)c(S(=O)(=O)c1ccccc1)cn2CC(=O)Nc1ccc(C)c(Cl)c1 | 97% |
| CCc1nc(-c2cc(S(=O)(=O)N3CCN(c4ccccc4OC)CC3)ccc2OC)no1 | 42% (active) |
| CCc1cccc(NC(=O)C(Cc2ccccc2)n2cccc2)c1 (configuration not stated) | 18% (active) |
| COc1cc(-c2ccno2)ccc1S(=O)(=O)N1CCN(c2ccccc2)CC1 | 72% |
| CCOc1ccccc1Nc1nc(-c2cccc(Cl)c2)c2c(n1)-c1ccccc1OC2 | 61% |
| Cc1ccc(NC(=O)CSc2nc(C)cc(C)c2C(=O)Nc2cccc(C)c2)cc1 | 49% |
| O=C(CSc1nc(-c2ccccc2)no1)N1CCN(c2ccccc2)CC1 | 99% |
| COc1ccc(OC)c(CNc2ncnc3onc(-c4ccc(Cl)cc4)c23)c1 | 53% |
| CCOc1ccccc1Nc1sc(C(=O)c2ccc(Cl)cc2)c(N)c1C#N | 94% |

| Structure (SMILES) | survival |
| --- | --- |
| COC(=O)c1cc(OC)c(OC)cc1NC(=O)c1ccc2c(c1)CCN2S(C)(=O)=O | 37% (active) |
| Cc1ccc(C)c(N2CCN(C(=O)C3CCCN(Cc4nc(-c5cccc(Cl)c5)oc4C)C3)CC2)c1 (configuration not stated) | 78% |
| Cc1cc(NC(=O)CCn2c(=O)c3cccn3c3cccnc32)ccc1Br | 102% |
| CCC1SC(=S)N(CC(=O)O)C1=O (configuration not stated) | 100% |
| Cc1ccccc1-c1nc(CNC(=O)Nc2ccccc2)c(C)o1 | 89% |
| COc1ccc(S(=O)(=O)c2c(O)c3ccc(C(=O)NCc4ccc(Cl)cc4)cc3[nH]c2=O)cc1 | 89% |
| Cc1nc(N2CCCC2)c2c(C(=O)Nc3ccc(C)c(Cl)c3)c(C)oc2n1 | 124% |
| Cc1cccc(CS(=O)(=O)c2ncc(Cl)c(C(=O)NCc3ccccc3)n2)c1 | -1% (active) |
| COc1ccc(NC(=O)c2sc3nc(C)c(C(=O)Nc4ccc(C)cc4C)c(-c4ccc(C)o4)c3c2N)cc1 | 51% |
| CCOC(=O)c1[nH]c2ccccc2c1NC(=O)c1ccccc1F | 53% |
| COc1ccc(F)cc1NC(=O)C1CCN(c2nc(-c3ccc(OC)c(OC)c3)no2)CC1 | 48% |
| CCOc1ccc(NC(=O)CN(c2ccc(C)cc2)S(=O)(=O)c2cccs2)cc1 | 83% |
| Cc1ccc(Cl)cc1N1CCN(CCCNC(=O)c2ccc3nc(N4CCCCC4)sc3c2)CC1 | 77% |
| CCOC(=O)c1c(S(=O)(=O)N2CCCC(C(=O)N(C)Cc3ccccc3)C2)c(C)n(C)c1C (configuration not stated) | 92% |
| O=C1c2ccccc2-c2n[nH]c(=S)nc21 | 64% |
| CCc1nn(C(C)C(=O)N2CCN(c3ccccc3)CC2)c(=O)c2cc3occc3n12 (configuration not stated) | 82% |
| CCOC(=O)c1cc2c(=O)n3ccccc3nc2n(Cc2ccco2)c1=NC(=O)c1cccc(F)c1 | 17% (active) |
| O=C(NCc1ccc(F)cc1)C1CCN(c2ncnc3c2nc2n3CCCCC2)CC1 | 86% |
| CCOC(=O)c1cc(-c2ccc(C)cc2)n(CC(=O)Nc2ccc(OC)cc2OC)c1C | 97% |
| O=C(Nc1ccc(Cl)cc1Cl)c1cc(S(=O)(=O)N2CCCCCC2)ccc1F | 76% |
| CCOC(=O)c1cc2c(=O)n3ccccc3nc2n(Cc2ccco2)c1=NC(=O)c1ccc(Br)cc1 | 55% |
| O=C(COc1ccccc1F)Nc1ccc2nc(SCC(=O)N3CCOCC3)sc2c1 | 79% |
| O=C(CSc1nnc(-c2ccccc2F)o1)N1CCc2ccccc21 | 100% |
| CC(C)c1ccc(OCC(=O)N(Cc2ccc(N(C)C)cc2)C2CCS(=O)(=O)C2)cc1 (configuration not stated) | 43% (active) |
| COc1cc(NC(=O)CSc2nc3nc(C)c(Cc4ccccc4)c(C)n3n2)cc(OC)c1 | 112% |

| Structure (SMILES) | survival |
| --- | --- |
| COc1cccc(C(=O)Nc2ccc3nc(SCC(=O)N4CCOCC4)sc3c2)c1 | 65% |
| CCN(CC)CC(C)CNC(=O)c1cc(-c2ccc(Br)s2)nc2ccccc12 (configuration not stated) | 31% (active) |
| Cc1cc(C)n(-c2nc3ccccc3nc2N2CCN(c3cccc(C)c3C)CC2)n1 | -6% (active) |
| C=CCNC(=O)C(C)N1CCN(C)CC1 (configuration not stated) | 73% |
| COc1ccc(CCNC(=O)CCc2c(C)nc3c(c(C)nn3-c3ccc(C)cc3)c2C)c(OC)c1 | 107% |
| O=C(NCCc1ccc(Cl)cc1)C(=O)NCC(c1ccco1)S(=O)(=O)c1cccs1 (configuration not stated) | 20% (active) |
| CC(C)COc1ccc(C(=O)Nc2cccc(-c3nc4ccccc4[nH]3)c2)cc1 | 43% (active) |
| Cc1ccccc1Cc1c(C)nc2nc(SCC(=O)N(C)c3ccccc3)nn2c1C | 78% |
| COC(=O)c1ccccc1NS(=O)(=O)c1cc2c(cc1C)N(C)CCO2 | 87% |
| COc1cc(Cl)c(C)cc1NC(=O)CC(c1ccc(F)cc1)N1Cc2ccccc2C1=O (configuration not stated) | 0% (active) |
| O=C(CSc1c2c(nc3cc(Cl)ccc13)CCCC2)N1CCN(c2ccccc2)CC1 | 33% (active) |
| CC(O)Cc1nsc(NC(=O)c2cccs2)n1 (configuration not stated) | 81% |
| Cc1cc(C)n(C(C)CC(=O)Nc2cccc(C(F)(F)F)c2)n1 (configuration not stated) | 73% |
| CC(C)c1ccc(OC(=O)c2cc(-c3ccccc3)on2)cc1 | 109% |
| Cc1ccc(NC(=O)C2CCN(C(=O)c3cnn(-c4ccccc4)c3-n3cccc3)CC2)cc1 | 93% |
| Cc1ccc(-c2nc3cccnc3s2)cc1NC(=O)Cc1ccccc1 | 99% |
| O=C1Nc2nc(=O)nc3[nH]c(=O)nc(n23)N1 | 97% |
| O=C(CCC(=O)N1CCSc2ccccc21)NCc1ccccc1Cl | 70% |
| Cc1ccc(NS(=O)(=O)c2ccc3nc(-c4ccccc4)[nH]c3c2)cc1Cl | 6% (active) |
| Cc1ccc(S(=O)(=O)NCc2nc3cccnc3n2Cc2ccccc2Cl)c(C)c1 | 89% |
| O=C(CSc1cn(CC(=O)N2CCOCC2)c2ccccc12)Nc1ccccc1C(F)(F)F | 65% |
| O=C(Cc1ccccc1F)N1CCC(c2nc3c(nnn3Cc3cccc(Cl)c3)c(=O)[nH]2)CC1 | 44% (active) |
| CC(NC(=O)c1ccc(NC(=O)c2nsc3ccccc23)cc1)c1ccccc1 (configuration not stated) | 84% |
| Cc1nc2nc(NC(=O)CC(C)C)[nH]n2c(=O)c1Cc1ccccc1 | 113% |
| Cc1cccc(NC(=O)CSc2cn(CC(=O)N3CCOCC3)c3ccccc23)c1 | 82% |

| Structure (SMILES) | survival |
| --- | --- |
| CCC(C(=O)N1CCN(c2ccccn2)CC1)c1ccccc1 (configuration not stated) | 75% |
| COCCn1c(=NC(=O)c2ccc3c(c2)OCCO3)sc2cc(NC(C)=O)ccc21 | 94% |
| Cc1c(C)c2cc3c(c(C)c2oc1=O)OCN(CCc1ccc(F)cc1)C3 | 41% (active) |
| CCCCNC(=O)c1c(C)oc2ncn(CC(C)C)c(=O)c12 | 6% (active) |
| Cc1nn(-c2ccccc2)c2sc(C(=O)Nc3cccc(O)c3)cc12 | 5% (active) |
| FC(F)(F)COc1nc(OCC(F)(F)F)nc(OCC(F)(F)F)n1 | 74% |
| Cc1nn(C(=O)c2ccccc2)c2c1C(=O)CC(C)(C)C2 | 74% |
| Cc1ccc(-c2ccc(=O)n(CC(=O)NC(C)c3ccccc3)n2)cc1 (configuration not stated) | 69% |
| COCCCNC(=O)c1ccc2c(c1)nc(C)n2-c1cccc(C)c1 | 69% |
| COC(=O)c1sc2cccc(F)c2c1S(=O)(=O)Nc1ccc(N(C)C)cc1 | 66% |
| COc1ccccc1OCCn1c(NC(=O)c2ccc(Cl)cc2)nc2ccccc21 | 45% (active) |
| O=C(C1CCC(CNS(=O)(=O)c2cccs2)CC1)N1CCN(c2ccc(Cl)cc2)CC1 (configuration not stated) | 60% |
| Cc1ccc(CCNC(=O)CCCc2nnc3n(C)c(=O)c4sccc4n23)cc1 | 86% |
| COC(=O)c1cc2oc3ccccc3c2n1CC(=O)Nc1ccc(OC)c(OC)c1 | 79% |
| CN(C)C(=O)Cn1nc(-c2ccccc2)c2ccccc2c1=O | 92% |
| Cc1ccc(OC(C)C(=O)Nc2nonc2-c2ccc(Br)cc2)cc1C (configuration not stated) | 66% |
| CC(C)c1ccc(CN(Cc2ccco2)c2cnc(S(C)(=O)=O)nc2C(=O)Nc2ccc(F)cc2)cc1 | 49% |
| CCc1nc(-c2cc(S(=O)(=O)N3CCN(c4ccccc4F)CC3)ccc2OC)no1 | 42% (active) |
| Clc1ccc(CNc2nc3ccccc3c3nc(-c4cccnc4)nn23)cc1 | 80% |
| CCOC(=O)CC(NC(=O)Cn1nnc(-c2ccccc2F)n1)c1ccccc1Cl (configuration not stated) | 77% |
| COc1ccccc1N1CCN(CCCNC(=O)Cn2ncc3c([nH]c4ccccc43)c2=O)CC1 | 55% |
| N#Cc1nc(COc2cccc(Cl)c2)oc1NCCc1ccccc1 | 39% (active) |
